Experimental data from PubChem BioAssay AID504370 (National Center for Advancing Translational Sciences (NCATS), 2011).
The list shows a part of the results. Inconclusive results are not listed. Calls of active or inactive are those of the source. The call rests on the fitted dose curve; in most records, active means well fitted inhibition curve with a large enough effect; inconclusive means small, poorly fitted or top-dose-only effect; inactive means flat fitted curve, though single readings scatter.

experiment: qHTS Assay for Compounds Blocking the Interaction Between CBF-beta and RUNX1 for the Treatment of Acute Myeloid Leukemia: ME-1 cellular proliferation; details: ME-1 cell proliferation, ATP luminescence, 48 h; series mostly up to 56.1 µM
Source text: NIH Chemical Genomics Center [NCGC]
NIH Molecular Libraries Probe Production centers Network [MLPCN]
Assay Submitter (PI): Paul Liu
Core Binding Factor (CBF) abnormalities are associated with 20-25% of all acute myeloid leukemias (AML), of which 5-10% are further sub classified as acute myelomonocytic leukemia with eosinophilia, also known as M4Eo in the FAB classification scheme. This subtype of leukemia is usually associated with chromosome 16 inversion (p13:q22). Chromosome 16 inversion results in formation of the fusion oncogene CBFB-MYH11, which encodes the fusion protein CBF-beta-SMMHC.
It has been hypothesized that the interference of CBF-beta and RUNX1 binding could have therapeutic implications for patients with CBF mediated leukemias. We developed a CBF-beta and RUNX1 binding assay in AlphaScreenTM format and optimized it for high throughput screening to search for inhibitors. The goal of this project is to screen MLPCN's compound collection (MLSMR) for identifying the inhibitors of the interaction between CBF-beta and RUNX1 proteins as research probes. If these probes work well in the animal models, the ultimate goal of this project is to development a new drug treatment for this disease.
The present assay assesses compounds ability to slow cellular proliferation in a CBFb dependent cell line, ME-1.
2uL/well media was dispensed per well into 1536-well white solid-bottom plates using Multidrop Combi dispenser. Subsequently, 23 nL/well compound solutions or DMSO controls were dispensed to the assay plates via a pintool workstation. The cells were grown in T225 flasks to 70% confluence under a standard cell culture condition (ATCC), detached with 0.25% Trypsin/EDTA, and seeded at 250 cells/well in 5uL medium (Dulbecco's Modified Eagle Medium, 10% fetal bovine serum, 1x penicillin/streptomycin).

outcome, inactive:
CC(C)C(N)C(=O)OCCOCn1cnc2c(=O)[nH]c(N)nc21 (stereo not given)
O=C(OCC1O[C@@H](OC(=O)c2cc(O)c(O)c(O)c2)[C@@H](OC(=O)c2cc(O)c(O)c(O)c2)[C@@H](OC(=O)c2cc(O)c(O)c(O)c2)[C@@H]1OC(=O)c1cc(O)c(O)c(O)c1)c1cc(O)c(O)c(O)c1 (stereo not given in full)
CC[N+](C)(CC)CCC[n+]1c(-c2ccccc2)c2cc(N)ccc2c2ccc(N)cc21
N#Cc1ccc(C(c2ccc(C#N)cc2)n2cncn2)cc1
COc1cc(C(=S)NCc2ccccc2)cc(Br)c1O
